PAFAH1B2 inh: inhibitors of human PAFAH1B2; inhibition, % at 3.39 µM; P68402; 1.2% of 340,000 active; recombinant PAFAH1B2, FP-rhodamine activity probe, fluorescence polarization; AID 492953;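 active means inhibition above the mean of all tested compounds plus 3 SD, cut at about 24% in these data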;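 further: 0% = enzyme with DMSO and 100% = wells lacking PAFAH1B2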
Target sequence (P68402 whole entry, looked up): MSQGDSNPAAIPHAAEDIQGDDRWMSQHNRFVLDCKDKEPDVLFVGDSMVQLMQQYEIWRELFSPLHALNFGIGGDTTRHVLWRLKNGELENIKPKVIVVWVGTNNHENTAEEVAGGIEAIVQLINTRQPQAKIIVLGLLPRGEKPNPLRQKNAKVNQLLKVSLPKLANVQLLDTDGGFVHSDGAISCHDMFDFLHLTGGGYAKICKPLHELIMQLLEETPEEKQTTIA
PAFAH2 inh: PAFAH2 (human) inhibition; recombinant PAFAH2, FP-rhodamine activity probe, fluorescence polarization; inhibition, % at 3.39 µM; 0.99% of 340,000 active;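 active means inhibition above the mean over all tested compounds plus 3 SD, cut at about 30% in these data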;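 further: inhibitors block probe labeling of enzyme so polarization drops; 0% = enzyme with DMSO and 100% = wells lacking PAFAH2 protein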
PP1 counter: counter-screen for PP5 inhibitors: inhibitors of human PP1-alpha. inhibition, % at 6.7 µM. purified PP1alpha, OMFP fluorescence. 0.9% of 320,000 active;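 active means inhibition above the mean inhibition of all tested compounds plus 3 SD, computed separately for each screening campaign, cut at about 15% in these data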
pPAFAH FP inh: inhibitors of human plasma PAF acetylhydrolase (pPAFAH) | Q13093 | recombinant pPAFAH, FP-rhodamine probe fluorescence polarization | inhibition, % at 3.39 µM | 1.5% of 330,000 active;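 active means inhibition above the mean inhibition across the screen plus 3 SD, cut at about 25% in these data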;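 further: inhibitors block binding of the rhodamine activity-based probe so polarization drops; 0% = enzyme with DMSO and 100% = wells lacking pPAFAH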
PAFAH1B3 inh: inhibitors of human PAFAH1B3. Q15102. recombinant PAFAH1B3, FP-rhodamine probe, fluorescence polarization. inhibition, % at 3.39 µM. 0.28% of 340,000 active. AID 492972;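 active means inhibition above the screen-wide average of all tested compounds plus 3 SD, cut at about 25% in these data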;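 further: 0% = enzyme with DMSO only and 100% = wells lacking PAFAH1B3 protein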
Target sequence (Q15102 whole entry, looked up): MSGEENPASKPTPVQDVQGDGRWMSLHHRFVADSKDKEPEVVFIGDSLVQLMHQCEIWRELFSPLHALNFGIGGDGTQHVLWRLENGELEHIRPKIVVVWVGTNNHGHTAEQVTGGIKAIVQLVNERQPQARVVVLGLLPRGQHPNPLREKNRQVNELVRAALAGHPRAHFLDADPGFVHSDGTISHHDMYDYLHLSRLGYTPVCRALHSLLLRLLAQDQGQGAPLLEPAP
PP5 inh: PP5 (human) phosphatase inhibition; inhibition, % at 6.7 µM; P53041; AID 1987; purified PP5c, OMFP substrate fluorescence; 0.18% of 320,000 active;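 active means inhibition above the campaign's mean inhibition across all tested compounds plus 3 SD, cut at about 9.5% in these data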;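 further: 0% = DMSO only and 100% = 100 µM cantharidin control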
* hit, by the source's call; nt = not tested or not shown; ! = not confirmed by another sample. Most compounds without a hit are left out; they make up all but 3.4% or so of the library.

SMILES	PAFAH1B2 inh	PAFAH2 inh	PP1 counter	pPAFAH FP inh	PAFAH1B3 inh	PP5 inh
CC(Sc1nnc(C2CC2)n1-c1ccccc1)C(=O)N1CCCC1 (configuration not stated)	7	1	nt	nt	8	nt
COc1c(F)c(F)c(C(=O)O)c(Nc2ccc(C)cc2C)c1F	5	-8	0	6	1	0
COc1ccc([C@@H]2CC=C(C(=O)O)[C@H](c3ccc(F)cc3)N2S(=O)(=O)c2ccccc2C)cc1	25*	1	1	3	1	0
Cc1ccc(OCC(=O)c2ccc(Cl)s2)c([N+](=O)[O-])n1	5	3	10	25*	8	7
C=CCn1c2ccccc2c(=O)c2cc(C#Cc3ccsc3)ccc21	nt	nt	17*	-4	nt	2
Cc1ccc(NS(=O)(=O)c2cc(C(=O)OCC(=O)NCC3CCCO3)ccc2C)cc1 (configuration not stated)	4	12	-5	34*	1	2
O=C(O)CCN1C(=O)/C(=C/c2ccc(-c3nc4ccccc4s3)o2)SC1=S	4	18	2	14	20	3
O=C(CNc1ccc2c(c1)OCO2)N/N=C\c1cn(Cc2ccccc2)c2ccccc12	4	-9	17*	30*	4	4
NNC(=O)c1cccc(S(=O)(=O)Nc2cccc(C(F)(F)F)c2)c1	-6	-22	2	-3	-25	-1
COc1ccc(C(C)=O)cc1COC(=O)CSCC(=O)Nc1ccc(C)cc1	8	10	-4	3	3	-1
COc1ccc2c(-c3ccccc3)cc(SCC(=O)NC(N)=O)nc2c1	2	-6	0	7	3	0
Cc1cccc(CCNC(=O)C2CCN(S(=O)(=O)c3ccccc3)CC2)c1	6	-2	0	-1	9	-1
COCCNc1ncnc2c1[nH]c1ccccc12	5	-3	0	28*	6	5
CC1Cc2cccc3ccc(=O)n(c23)C1 (configuration not stated)	4	7	nt	nt	4	nt
Cc1ccccc1OCC(=O)Nc1nnc(COc2ccccc2)s1	6	3	3	4	7	-1
O=C(Cc1cccc2ccccc12)NCCc1ccccc1	8	0	1	3	4	-2
CC(=O)c1cccc(NS(=O)(=O)c2ccc3c(c2)oc(=O)n3C)c1	0	-6	-1	7	11	4
CCN(CC)C(=O)CSc1nc(-c2cccs2)cc(-c2cccs2)c1C#N	2	-10	16*	3	3	0
C=CCSc1nc(-c2ccccc2)c(C#N)c(=O)[nH]1	0	-10	0	3	4	0
Cc1ccc(S(=O)(=O)Nc2nc(C)c(C(=O)NNS(=O)(=O)c3cc(C)ccc3C)s2)cc1	28*	13	0	14	9	1
O=C(O)c1ccc(Cl)c2c1C1C=CCC1C(c1ccccn1)N2 (configuration not stated)	nt	nt	5	58*	nt	-2
CN(CC(=O)Nc1ccc(F)c(Cl)c1)S(=O)(=O)c1ccc2c(c1)n(C)c(=O)c(=O)n2C	0	-4	-3	-3	0	-3
N/C(=N\OC(=O)CCC1CCCC1)c1ccc([N+](=O)[O-])cc1	29*	13	-1	7	4	3
COC(=O)C1CCc2c(ccc3c2CCCC3)C1=O (configuration not stated)	4	7	nt	nt	4	nt
Cc1ccc(NS(=O)(=O)c2ccc(C(=O)NCC(c3ccco3)N3CCCCC3)cc2)cc1 (configuration not stated)	4	1	1	30*	3	0
SMILES	PAFAH1B2 inh	PAFAH2 inh	PP1 counter	pPAFAH FP inh	PAFAH1B3 inh	PP5 inh
O=C(CSc1nnc(CNC(=O)c2cccs2)o1)Nc1cccc(C(F)(F)F)c1	26*	4	-2	3	4	2
Cc1nnc(NC(=O)c2ccc(S(=O)(=O)N3CCCCC3C)cc2)o1 (configuration not stated)	5	4	13	-2	6	5
CCc1cc(CNC(=O)C2CCC(=O)N(Cc3cccc(F)c3)C2)on1 (configuration not stated)	-1	-4	-4	-5	9	1
O=C1CCCN1c1ccc(S(=O)(=O)NCCOc2ccccc2)cc1	3	-1	-2	2	-4	0
COc1ccc(/C=C2/C(=O)N(Cc3ccccc3)N=C2C)cc1	-2	0	1	5	5	2
CC(=O)NS(=O)(=O)c1ccc(NS(=O)(=O)c2ccc3ccccc3c2)cc1	29*	-5	2	-1	15	2
COc1ccccc1CNC(=O)CCCc1nnc2n(C)c(=O)c3sccc3n12	5	0	-1	-2	0	0
O=C(CCN1C(=O)/C(=C\C=C\c2ccccc2)SC1=S)Nc1cccc(C(=O)O)c1	1	8	12	28*	7	4
CC(C)(CNC(=O)c1cccc(NS(=O)(=O)c2ccc(Br)cc2)c1)N1CCOCC1	27*	2	-3	7	6	-1
O=C(Nc1nccs1)c1cccc(N2C(=O)c3cccc4c([N+](=O)[O-])ccc(c34)C2=O)c1	13	1	1	-3	24	-2
Cc1ccc(C)c(NC(=O)CSc2sc3c(O)cc(=O)[nH]c3c2C#N)c1	4	18	3	18	10	2
CNc1ccccc(C(=O)/C=C/c2ccccc2OC)c1=O	4	15	1	28*	18	2
Cc1c(O)cccc1C(=O)N[C@@H](CSc1ccccc1)[C@H](O)CN1C[C@H]2CCCC[C@H]2C[C@H]1C(=O)NC(C)(C)C	1	-2	17*!	0	-2	3
O=C(COc1cccnc1[N+](=O)[O-])Nc1ccc(Cl)c(S(=O)(=O)N2CCOCC2)c1	3	3	-1	8	-8	-1
O=C(O)c1cccc(S(=O)(=O)Nc2ccc(O)c(Sc3nc4ccccc4s3)c2)c1	13	-5	0	11	-2	-2
O=C(Cc1nnc(NC(=O)c2ccccc2)s1)N/N=C\c1ccc(O)c(O)c1	3	16	6	27*	12	0
Cc1cccc(C)c1NC(=O)CN(C)C(=O)c1cccc(NS(=O)(=O)c2ccccc2)c1	2	6	-3	30*	-1	-2
CN(Cc1ccccc1)C(=O)CSc1cc(=O)n(C)c2ccccc12	-3	7	-1	29*	3	1
COc1ccc(CNC(=O)c2ccccc2SCC(=O)N2CCCC2)cc1OC	0	1	-2	7	11	-1
Cc1ccc(-n2c(Cc3cccs3)nnc2SCC(=O)Nc2ccc(S(N)(=O)=O)cc2)cc1	7	9	0	26*	8	3
O=C1S/C(=C\C=C\c2ccco2)C(=O)N1c1ccccc1	-3	6	-3	26*	-3	-1
O=S(=O)(c1c(F)cccc1F)N1CCCC2CCCCC21 (configuration not stated)	12	15	-2	0	4	2
